# Values without a mark were called inactive. Inconclusive results are not listed. Where a call stands in place of a potency, no number is given. Active and inactive are the calls of the source. Unless noted, calls come from the whole dose curve; as a rule, active = well fitted curve in the direction sought with a large enough effect in the repeat runs; inconclusive = weak or mixed curves; inactive = no such curve, though single readings can be large; an effect the other way counts as inactive or inconclusive. Non-standard residues stand in square brackets, D forms with d. Residues, ends and D or L forms follow the SMILES beside them. *: point of attachment. Sta = CC(C)C[C@H](N)[C@@H](O)CC(=O)O; Isovaleryl = CC(C)CC(=O)*
# Assays:
# [1] = qHTS assay to identify small molecule antagonists of the retinoid acid receptor (RAR) signaling pathway - cell viability counter screen (AID 1159551); note: nearly all actives have a fitted effect of over 35% in size
# Method in brief: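 Retinol-stimulated (1 uM final) C3RL4 cells, compound 6 h, 37 C; readout CellTiter-Glo luminescence (ATP) after 30 min RT incubation.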
# [2] = qHTS assay to identify small molecule antagonists of the retinoic acid receptor (RAR) signaling pathway (AID 1159552; note: nearly all actives have a fitted effect of over 50% in size)
# Method in brief: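 Readout: luciferase luminescence, 30 min post-reagent at RT. Setup: C3RL4 RARE reporter cells, compounds plus retinol 1 uM final, 6 hr incubation at 37 C and 5% CO2.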
# [3] = qHTS assay to identify small molecule agonists of the retinoic acid receptor (RAR) signaling pathway (AID 1159553); note: potency is the fitted concentration of half-maximal effect
# Method in brief: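 Reporter readout comes from luciferase under RARE control in C3RL4 cells; compound exposure lasts 6 hr at 37 C in 5% CO2, and luminescence is recorded following a 30 min room-temperature incubation with reagent.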
# [4] = qHTS assay to identify small molecule antagonists of the estrogen related receptor (ERR) signaling pathway from Tox21 library - cell viability counter screen (AID 1224834); note: nearly all actives have a fitted effect of over 30% in size
# Method in brief: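 After 17.5 h of compound exposure at 37 C, ERR cells are incubated with CellTiter-Fluor for 30 min and fluorescence intensity serves as the viability measure.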
# [5] = biological target: Luciferin 4-monooxygenase (Photinus pyralis) (UniProt P08659); experiment: qHTS assay to identify small molecule inhibitors of firefly luciferase (AID 1224835); note: nearly all actives have a fitted effect of over 25% in size; note: potency is the fitted concentration of half-maximal effect
# Method in brief: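 Biochemical qHTS: compounds run as interplate titrations against purified firefly enzyme, with D-luciferin and ATP each at its KM concentration. Light output recorded by CCD imaging.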
# [6] = qHTS assay to identify small molecule agonists of the constitutive androstane receptor (CAR) signaling pathway - cell viability counter screen (AID 1224836); note: nearly all actives have a fitted effect of over 45% in size
# Method in brief: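 Compound titrations (15 concentrations) went onto HepG2-CYP2B6-hCAR cells 4 h after seeding, alongside PK11195 at a final 0.75 uM; a 23 h, 37 C/5% CO2 incubation preceded CellTiter-Fluor viability measurement.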
# [7] = qHTS assay to identify small molecule antagonists of the constitutive androstane receptor (CAR) signaling pathway - cell viability counter screen (AID 1224837); note: nearly all actives have a fitted effect of over 45% in size
# Method in brief: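 Counter screen run in HepG2-CYP2B6-hCAR cells: 4 hr settle, compound titration (15 concentrations) with 50 nM CITCO, 23 hr at 37 C/5% CO2, CellTiter-Fluor fluorescence.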
# [8] = biological target: Nuclear receptor subfamily 1 group I member 3 (Homo sapiens) (UniProt Q14994); experiment: qHTS assay to identify small molecule antagonists of the constitutive androstane receptor (CAR) signaling pathway (AID 1224838);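 note: HepG2 cells stably expressing hCAR with CYP2B6 luciferase reporter stimulated by CITCO; nearly all actives have a fitted effect of over 40% in size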
# Method in brief: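 Cell line: HepG2 double-stable for hCAR and CYP2B6-2.2kb reporter. Agonist: CITCO, 50 nM final. Compounds: 15 concentrations, 24 h, 37 C. Detection: ONE-Glo luminescence.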
# [9] = biological target: Nuclear receptor subfamily 1 group I member 3 (Homo sapiens) (UniProt Q14994); experiment: qHTS assay to identify small molecule agonists of the constitutive androstane receptor (CAR) signaling pathway (AID 1224839); note: nearly all actives have a fitted effect of over 15% in size; note: potency is the fitted concentration of half-maximal effect;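 for activation: HepG2 cells stably carrying human CAR and a CYP2B6 luciferase reporter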
# Method in brief: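 In this screen, CAR-driven CYP2B6 promoter activity is measured by luminescence in HepG2-CYP2B6-hCAR cells after 24 h with test compounds and 0.75 uM PK11195 (final concentration).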
# [10] = qHTS assay to identify small molecule antagonists of the estrogen related receptor signaling pathway with the pleiotropic PPARgamma coactivator (PGC) from Tox21 10K library - cell viability counter screen (AID 1224840; active = well fitted cell-killing curve with a large enough effect in the repeat runs, not every such curve was filed as active; note: nearly all actives have a fitted effect of over 40% in size)
# Method in brief: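 Following seeding of 2,000 PGC/ERR cells/well and 6 hours' incubation, test compounds were delivered in DMSO. The plates then sat 17.5 hours at 37 C before a fluorogenic live-cell protease reagent (CellTiter-Fluor) was read after 30 min.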
# [11] = biological target: Thyrotropin receptor (Homo sapiens) (UniProt P16473); experiment: qHTS assay to identify small molecule agonists of the thyroid stimulating hormone receptor (TSHR) signaling pathway (AID 1224843; calls by dose curve; note: nearly all actives have a fitted effect of over 45% in size; note: potency is the fitted concentration of half-maximal effect)
# Method in brief: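 TSHR-HEK293 cells in agonist mode, 30 min room-temperature step, then cAMP measured by competitive HTRF (cAMP-d2 with anti-cAMP cryptate) after 1 h at room temperature. Tested at 15 concentrations in triplicate.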
# [12] = qHTS assay to identify small molecule agonists of the hypoxia (HIF-1) signaling pathway - cell viability counter screen (AID 1224844; calls by dose curve; note: nearly all actives have a fitted effect of over 50% in size)
# Method in brief: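 Cells (HRE-bla ME-180, 2,000 per well) sat 5 hrs at 37C, got compound for 17 hrs, were read for CCF4-AM FRET, and were finally lysed with CellTiter-Glo for a 30 min room-temperature luminescence read.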
# [13] = qHTS assay to identify small molecule agonists of H2AX (AID 1224845; active = well fitted activation curve with a large enough effect in the signal ratio in the repeat runs, not every such curve was filed as active; the % refers to the signal ratio)
# Method in brief: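 Wild-type CHO-K1 cells, plated overnight, exposed 3hr at 37C to 15 concentrations (0.76% DMSO final). Lysed, then HTRF anti-pH2AX (S139) cryptate and anti-H2AX-d2 antibodies, 24 hr room temperature; 665/620 nm emission read.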
# [14] = qHTS assay to identify small molecule agonists of the hypoxia (HIF-1) signaling pathway (AID 1224846; active = well fitted activation curve with a large enough effect in the signal ratio in the repeat runs, not every such curve was filed as active; the % refers to the signal ratio)
# Method in brief: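 A low-serum medium (0.5% dialyzed FBS) holding 2,000 HRE-bla ME-180 cells per well is preincubated for 5 hrs, dosed with compounds by pintool, and kept a further 17 hrs at 37C, 5% CO2 before CCF4-AM FRET detection of beta-lactamase.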
# [15] = qHTS RealTime-Glo MT Cell Viability Assay in HepG2 cells - 24 hour (AID 1224867); note: nearly all actives have a fitted effect of over 50% in size
# Method in brief: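 Real-time, nonlytic viability: 600 HepG2 cells/well mixed with NanoLuc enzyme plus prosubstrate; 5 h settle, compound (DMSO) added by pintool; luminescence monitored over 40 h at 37 C.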
# [16] = qHTS assay to identify small molecule agonists of H2AX - cell viability counter screen (AID 1224847; calls by dose curve; note: top concentration of the series differs between compounds; nearly all actives have a fitted effect of over 30% in size)
# Method in brief: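 Read-out: CellTiter-Glo luminescence, 30 min RT. Cells: wild-type CHO-K1, 1000/well, 10% FBS, plated overnight at 37C. Treatment: 15 concentrations, 3 hr, 37C, 0.76% DMSO.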
# [17] = qHTS assay to identify small molecule antagonists of the estrogen related receptor signaling pathway with the pleiotropic PPARgamma coactivator (PGC) from Tox21 10K library (AID 1224841; call rule not given here; note: actives are mostly falling curves and most rising ones were filed inactive; nearly all actives have a fitted effect of over 50% in size)
# Method in brief: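 qHTS antagonist format: PGC/ERR cells, 2k/well, compound in DMSO by pin transfer after 6 h attachment, 18 h treatment at 37 C, One-Glo luminescence read at 30 min.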
# [18] = qHTS assay to identify small molecule agonists of the estrogen related receptor signaling pathway with the pleiotropic PPARgamma coactivator (PGC) from Tox21 10K library (AID 1224842); note: nearly all actives have a fitted effect of over 15% in size
# Method in brief: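 PGC/ERR reporter cell line, 2,000 cells per well, incubated 6 h at 37 C before 23 nL compound in DMSO was added. After 18 h at 37 C, One-Glo luminescence read following 30 min at room temperature.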
# [19] = qHTS assay to identify small molecule antagonists of the estrogen related receptor (ERR) signaling pathway from Tox21 library (AID 1224848); note: nearly all actives have a fitted effect of over 50% in size
# Method in brief: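 ERR reporter cell line (from NTP) seeded 2,000 cells/well, rested 6 h at 37 C/5% CO2, then pin-dosed with compounds in DMSO. After 18 h at 37 C, ONE-Glo added; luminescence read after 30 min at room temperature.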
# [20] = qHTS assay to identify small molecule agonists of the estrogen related receptor (ERR) signaling pathway from Tox21 library (AID 1224849; calls by dose curve; note: nearly all actives have a fitted effect of over 15% in size); conditions: ERR reporter cell line, ONE-Glo luciferase, 18 h; at 92.4 µM (top of the series) unless noted
# Method in brief: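 Screening used an NTP-provided ERR luciferase cell line. Compounds in DMSO were added 6 h after seeding and left 18 h at 37 C before a 30 min ONE-Glo step and luminescence reading.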
# Sequence of Luciferin 4-monooxygenase (Photinus pyralis) (P08659 whole entry, looked up): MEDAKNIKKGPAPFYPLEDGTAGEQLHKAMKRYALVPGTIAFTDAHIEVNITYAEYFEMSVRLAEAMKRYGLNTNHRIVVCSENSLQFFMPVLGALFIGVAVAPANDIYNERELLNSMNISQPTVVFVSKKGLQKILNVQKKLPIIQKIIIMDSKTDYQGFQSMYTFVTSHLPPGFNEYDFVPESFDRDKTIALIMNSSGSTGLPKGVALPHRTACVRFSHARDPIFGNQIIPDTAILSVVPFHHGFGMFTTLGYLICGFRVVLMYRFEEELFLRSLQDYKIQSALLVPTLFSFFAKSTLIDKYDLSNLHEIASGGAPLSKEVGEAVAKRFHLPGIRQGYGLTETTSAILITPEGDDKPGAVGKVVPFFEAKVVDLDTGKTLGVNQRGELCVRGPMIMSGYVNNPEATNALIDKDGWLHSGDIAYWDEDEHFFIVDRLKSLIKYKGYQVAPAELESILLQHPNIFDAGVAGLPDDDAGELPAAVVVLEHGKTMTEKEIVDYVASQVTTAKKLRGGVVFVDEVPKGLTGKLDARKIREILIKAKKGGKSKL
# Sequence of Thyrotropin receptor (Homo sapiens) (P16473 whole entry, looked up): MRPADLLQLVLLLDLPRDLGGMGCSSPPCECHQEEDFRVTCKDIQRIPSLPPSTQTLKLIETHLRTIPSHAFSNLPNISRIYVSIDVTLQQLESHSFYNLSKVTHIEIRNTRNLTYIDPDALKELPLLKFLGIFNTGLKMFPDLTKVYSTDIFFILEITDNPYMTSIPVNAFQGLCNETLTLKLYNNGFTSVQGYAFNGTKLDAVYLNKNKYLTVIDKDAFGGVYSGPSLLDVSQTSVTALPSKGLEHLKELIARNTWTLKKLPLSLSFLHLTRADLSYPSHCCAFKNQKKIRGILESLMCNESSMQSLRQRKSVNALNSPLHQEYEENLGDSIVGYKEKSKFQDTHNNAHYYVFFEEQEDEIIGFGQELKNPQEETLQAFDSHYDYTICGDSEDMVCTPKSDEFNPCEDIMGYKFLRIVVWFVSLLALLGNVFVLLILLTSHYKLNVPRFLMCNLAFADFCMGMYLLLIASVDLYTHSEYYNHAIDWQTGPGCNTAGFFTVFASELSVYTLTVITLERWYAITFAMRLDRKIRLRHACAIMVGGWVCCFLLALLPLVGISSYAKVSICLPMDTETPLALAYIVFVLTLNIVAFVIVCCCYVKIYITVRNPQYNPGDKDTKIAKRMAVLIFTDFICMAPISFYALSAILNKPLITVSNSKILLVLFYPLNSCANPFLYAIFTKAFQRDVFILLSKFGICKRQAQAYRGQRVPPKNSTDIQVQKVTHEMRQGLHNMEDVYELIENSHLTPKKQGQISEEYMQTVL
# Sequence of Nuclear receptor subfamily 1 group I member 3 (Homo sapiens) (Q14994 whole entry, looked up): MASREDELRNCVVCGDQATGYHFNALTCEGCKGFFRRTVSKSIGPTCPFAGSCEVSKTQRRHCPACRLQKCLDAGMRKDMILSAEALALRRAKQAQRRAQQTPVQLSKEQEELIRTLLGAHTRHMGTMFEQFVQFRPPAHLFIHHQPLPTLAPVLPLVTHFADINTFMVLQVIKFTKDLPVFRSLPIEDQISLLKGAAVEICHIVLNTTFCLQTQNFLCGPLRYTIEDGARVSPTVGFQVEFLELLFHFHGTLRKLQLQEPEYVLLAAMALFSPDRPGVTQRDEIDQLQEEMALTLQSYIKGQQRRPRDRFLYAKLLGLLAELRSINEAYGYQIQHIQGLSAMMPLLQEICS
SMILES,outcome [1],outcome [2],Potency [3],outcome [4],Potency [5],outcome [6],outcome [7],outcome [8],Potency [9],outcome [10],Potency [11],outcome [12],outcome [13],outcome [14],outcome [15],outcome [16],Potency [17],Potency [18],outcome [19],"activity change, positive = activation [20]"
CCCC(=O)C(CC)Sc1ccoc1C (stereo not drawn),inactive,inactive,inactive,inactive,inactive,inactive,inactive,inactive,inactive,inactive,inactive,inactive,inactive,inactive,inactive,,,,,
CCOC(=O)c1ccc(N(C)C)cc1,inactive,inactive,15.4 µM (active),inactive,35.6 µM (active),inactive,inactive,inactive,30.6 µM (active),inactive,,,inactive,inactive,inactive,inactive,,,,
O=S(=O)(O)c1ccc(Cl)cc1,inactive,inactive,inactive,inactive,inactive,inactive,inactive,inactive,inactive,inactive,,inactive,inactive,inactive,inactive,,,,,
C=C(C)C(=O)OCCOC1CC2CC1C1C=CCC21 (stereo not drawn),inactive,inactive,inactive,inactive,inactive,inactive,inactive,,inactive,inactive,,inactive,inactive,inactive,inactive,inactive,inactive,inactive,inactive,
COc1cc(NS(=O)(=O)c2ccc(N)cc2)ncn1,inactive,inactive,inactive,inactive,inactive,inactive,inactive,inactive,inactive,inactive,inactive,inactive,inactive,,inactive,inactive,,,,
O=C(O)CCC(=O)Nc1ccc(S(=O)(=O)Nc2nccs2)cc1,inactive,inactive,inactive,inactive,inactive,inactive,inactive,inactive,,inactive,,,inactive,,inactive,inactive,inactive,inactive,inactive,8.26% [at 42.5 µM]
CCCCCCCCS(=O)(=O)O,inactive,inactive,inactive,inactive,inactive,inactive,inactive,,inactive,inactive,inactive,inactive,inactive,inactive,inactive,inactive,,,,
CC(C)CC(O)Cc1ccccc1 (stereo not drawn),inactive,inactive,inactive,inactive,inactive,inactive,inactive,,inactive,inactive,inactive,,inactive,inactive,inactive,inactive,,,,
CC(C)CC(=O)N[C@H](C(=O)N[C@H](C(=O)N[C@@H](CC(C)C)[C@@H](O)CC(=O)N[C@@H](C)C(=O)N[C@@H](CC(C)C)[C@@H](O)CC(=O)O)C(C)C)C(C)C (Isovaleryl-VV[Sta]A[Sta]-OH),inactive,inactive,inactive,inactive,inactive,inactive,inactive,,inactive,inactive,inactive,,inactive,,inactive,inactive,,,,
NC(=O)CC[C@@H](N)C(=O)O,inactive,inactive,inactive,inactive,inactive,inactive,inactive,,inactive,inactive,inactive,inactive,inactive,inactive,inactive,inactive,inactive,inactive,inactive,1.56% [at 42.5 µM]
O=C(O)/C=C(\CC(=O)O)C(=O)O,inactive,inactive,inactive,inactive,inactive,inactive,inactive,inactive,inactive,inactive,inactive,inactive,inactive,,inactive,inactive,,,,
Cc1cc(N)no1,inactive,inactive,inactive,inactive,inactive,inactive,inactive,inactive,inactive,inactive,inactive,inactive,inactive,,inactive,inactive,,,,
COC(=O)c1cc(Cl)c(NC(C)=O)cc1OC,inactive,inactive,inactive,inactive,inactive,inactive,inactive,,inactive,inactive,inactive,inactive,inactive,inactive,inactive,inactive,,,,
CC1=C(O)C(=O)CO1,inactive,inactive,inactive,inactive,inactive,inactive,inactive,inactive,inactive,inactive,,inactive,inactive,inactive,inactive,inactive,,,,
O=C(O)COc1ccc2ccccc2c1,inactive,inactive,inactive,inactive,39.9 µM (active),inactive,inactive,,inactive,inactive,,inactive,inactive,,inactive,inactive,,,,
O=c1c(O)c(O)c1=O,inactive,inactive,inactive,inactive,inactive,inactive,inactive,,inactive,inactive,27.3 µM (active),,inactive,inactive,inactive,inactive,,,,
O=Cc1ccccc1S(=O)(=O)O,inactive,inactive,inactive,inactive,inactive,inactive,inactive,,inactive,inactive,,inactive,inactive,inactive,inactive,inactive,,,,
CCCCN=C(N)N=C(N)N,inactive,inactive,inactive,inactive,inactive,inactive,inactive,,inactive,inactive,inactive,inactive,inactive,inactive,inactive,inactive,,,,
